± gives the standard deviation.

The subject of this assay is EfPiwi piRISC loaded with L1MC piRNA (26 nt). The assay is described as follows: pre-steady-state target cleavage rate (min^-1); auxiliary factor: 500 nM Ephydatia muelleri Gtsf1; guide: L1MC piRNA 5'p-UAACUAAAUACUAUGCAAGCUGUAGG; MIWI and MILI are mouse PIWI proteins and EfPiwi is from a freshwater sponge; tags in brackets are library labels; higher = faster piRNA-guided slicing of the target. An outline of the steps: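 Cleave-'n-Seq: a transcribed, DNA-blocked target RNA library (0.1 nM) was mixed with 1 nM active affinity-purified piRISC carrying one synthetic guide, with or without 500 nM GTSF1 partner protein, in HEPES–potassium acetate buffer at 33 °C for 0–8 or 0–960 min. Uncleaved targets were sequenced and normalised to depth and to weakly complementary targets. Three trials were pooled, and k3 was capped at 0.0001 min^-1. The pre-steady-state cleavage rate came from a burst-and-steady-state fit.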
In the case of UCCUGGAUCAGCUUGCAUAGAAUUUAGUUA, the “pre-steady-state target cleavage rate” value was 0.00327 ± 0.0015.

Regarding UCCUCCUAGAGCUUGCAUACUAUUUAGUUA, the “pre-steady-state target cleavage rate” value was determined as 0.00855 ± 0.0026. To UCCUGGAUGUCGAACCAUCGUAUUUAGUUA belongs less than 0.0001; to UCCUGGUUCAGCUUGCAAAGUAUUUAGUUA, 0.0681 ± 0.019. To UCCUGGAUCUGCUUGCAUAGUUUUUAGUUA belongs 0.00787 ± 0.0041; to UCCUGGAUGUCGAACGUAUGUAUUUUAGUUA, less than 0.0001; to UCCUCCUACAGCUUGCAAAGUAUUUAGUUA, 0.0392 ± 0.012. On to UCCUGGAUCAGCUUGCAUAGUAUGUUAGUUA, for which the “pre-steady-state target cleavage rate” value amounted to 0.031 ± 0.0087.

Regarding UCCUGCUACAGGUUGCUUAGUAUUUAGUUA, the “pre-steady-state target cleavage rate” value amounted to 0.0276 ± 0.0074. Turning to UCCUGGAUGUCGAACGUAUGUAUUUAGAUUA, the “pre-steady-state target cleavage rate” value was less than 0.0001. In the case of UCCUGGAACACGUUGCAUAGUAUUUAGUUA, the “pre-steady-state target cleavage rate” value stood at 0.0172 ± 0.0053. Regarding UCCUGGUACAGCUUCGAUAGUAUUUACAAA, the “pre-steady-state target cleavage rate” value stood at 0.00595 ± 0.0049. On to UCCUCCUGCAGCUUGCAUAGUAUUUAGUUA, for which the “pre-steady-state target cleavage rate” value was found to be 0.103 ± 0.024. The figure for UCCUGGAUCAGCUUGCAUAGUAUUAAGUUA is 0.0323 ± 0.0094. To UCCUGGUACAGCUUGUAUAGUAUUUAGUUA belongs 0.0177 ± 0.0048; to UCCUGGAUGUCGAACGAUACGUAUUUAGUUA, less than 0.0001. Consider UCCUGGAUGUCGAACCAUAGUCUUUAGUUA, for which the “pre-steady-state target cleavage rate” value was less than 0.0001. Consider UCCUGGAUGUGCUUGCAUAGUAUUUAGCUA, for which the “pre-steady-state target cleavage rate” value came out at 0.00363 ± 0.0021.

Regarding UCCUGGAUCAGCUUGGAAAGUAUUUAGUUA, the “pre-steady-state target cleavage rate” value came to 0.00365 ± 0.0033.

“UCCUGGAUGUGCUUGCAUUCAUAAAUCAAA [g13:g20:cont:t1A]”: the “pre-steady-state target cleavage rate” value is less than 0.0001. To UCCUCCUACAGCCUGCAUAGUAUUUAGUUA belongs 0.0698 ± 0.018.

As to UCCUGGUACAGCUUGCGAUAGUAUUUAGUUA, the “pre-steady-state target cleavage rate” value was 0.00543 ± 0.0019. To UCCUGGAUGAGGUUGCAUAGUAUUUAGAAA belongs 0.00315 ± 0.0029; to UCCUCCUACAGCUUGAAUAGUAUUUAGUUA, 0.0651 ± 0.017.

For the origin of these results see the supplement of paper PMC10338343.
